This note sets out measurements from PubChem BioAssay AID623877 (Johns Hopkins Ion Channel Center, 2012).

Molecules are shown by their SMILES. About 1,000 (0.29%) of roughly 340,000 compounds were called active.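 The calls were made as follows: active = fluorescence-ratio B-score plate-corrected deviation score at least 3 library SD below zero, with starting fluorescence score within 5 deviations; inactive = the rest.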 For the sample, actives were picked, then their nearest neighbours and some compounds at random.

Anoctamin-1 (Mus musculus), sequence (Q8BHY3 whole entry, looked up): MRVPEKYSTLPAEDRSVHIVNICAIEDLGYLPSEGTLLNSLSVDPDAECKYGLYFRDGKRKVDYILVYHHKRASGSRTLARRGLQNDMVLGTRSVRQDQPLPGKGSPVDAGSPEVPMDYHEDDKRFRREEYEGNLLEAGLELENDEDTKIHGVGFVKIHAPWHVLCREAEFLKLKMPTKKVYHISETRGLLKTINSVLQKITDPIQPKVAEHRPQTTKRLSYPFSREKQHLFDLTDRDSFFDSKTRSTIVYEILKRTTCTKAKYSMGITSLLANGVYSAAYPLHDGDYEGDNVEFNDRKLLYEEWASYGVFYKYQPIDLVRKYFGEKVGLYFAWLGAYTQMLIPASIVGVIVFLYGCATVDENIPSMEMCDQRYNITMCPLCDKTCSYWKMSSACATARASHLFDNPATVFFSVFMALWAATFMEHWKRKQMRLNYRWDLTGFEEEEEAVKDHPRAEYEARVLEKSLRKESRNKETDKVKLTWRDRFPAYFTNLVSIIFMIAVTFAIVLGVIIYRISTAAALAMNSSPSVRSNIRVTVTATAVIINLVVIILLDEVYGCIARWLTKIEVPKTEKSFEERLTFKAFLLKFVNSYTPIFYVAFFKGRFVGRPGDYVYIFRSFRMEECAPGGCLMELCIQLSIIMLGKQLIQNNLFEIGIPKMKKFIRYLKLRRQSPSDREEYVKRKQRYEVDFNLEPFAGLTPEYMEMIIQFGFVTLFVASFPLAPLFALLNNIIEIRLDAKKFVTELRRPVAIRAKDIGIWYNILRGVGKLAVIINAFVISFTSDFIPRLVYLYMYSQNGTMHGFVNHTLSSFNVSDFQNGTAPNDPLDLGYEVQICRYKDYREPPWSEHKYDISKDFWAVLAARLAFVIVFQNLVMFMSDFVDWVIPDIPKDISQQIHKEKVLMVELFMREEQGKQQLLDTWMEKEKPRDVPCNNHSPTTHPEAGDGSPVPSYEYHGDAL

This assay concerns the target Anoctamin-1 (Mus musculus) (UniProt Q8BHY3). The experiment in a line: TMEM16A chloride channel activators or potentiators, primary screen, cell-based, HTS (AID 623877).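 As to B-score: channel opened by trigger with iodide after compound preincubation; score built on the fluorescence ratio of max minus min over baseline; more negative score means more quench and so TMEM16A activation or potentiation.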 To be noted: HEK293 TMEM16A/YFP-H148Q/I152L, iodide quench fluorescence, at 10 µM; hits give low values.
On to `CCC(NC(=O)C1CCCC1)c1ccc(C)cc1` (centres undefined), for which the B-score result was “inactive”.

For `COc1ccc(N=C2C=CC(=O)O2)cc1`, the B-score entry is “inactive”.

Regarding `OCC(O)C1OCOC(C(O)CO)C1O` (centres undefined), the B-score result was “inactive”.

For `CC[C@@H]1CCCCc2ccccc2[C@@H](C(=O)C[C@H](O)CC(C)=O)OC1=O`, the B-score entry is “inactive”.

For the compound `COC1=NC2=NCCN2C(OC)=N1`, the B-score result was “inactive”.

Turning to `CCn1c(SCC(=O)Nc2ccc3c(c2)OCCO3)nnc1C(C)C`, the B-score result was “inactive”.

On to `Cc1ccc2c(c1)C(c1ccccc1)N(C(=O)c1ccc(S(=O)(=O)N3CCOCC3)cc1)CC(=O)N2` (centres undefined), for which the B-score entry is “inactive”.

Consider `C=C(Cl)COC(=O)C1C2C=CC(C2)C1C(=O)O` (centres undefined), for which the B-score entry is “inactive”.

As for `CCN(CC)S(=O)(=O)c1ccc(NC(=O)c2cccnc2Cl)c(NC(=O)c2cccnc2Cl)c1`, the B-score was -8.41 (active).

`C=CC[C@H](CC(=O)N(CCO)Cc1ccccc1)C(=O)N[C@@H](COC(=O)[C@@H](CC=C)Cc1ccc(F)cc1)Cc1ccccc1`: the B-score result is “inactive”.

As for `Cc1ccc(NS(=O)(=O)c2ccc3c(c2)oc(=O)n3C)c(C)c1`, the B-score entry is “inactive”.

`CCCOc1ccc(Cn2c(O)cc(=O)[nH]c2=O)cc1`: the B-score entry is “inactive”.

Turning to `NC(=O)c1ccc(NC(=O)COC(=O)c2c3c(nc4ccccc24)/C(=C\c2ccc4c(c2)OCO4)CCC3)cc1`, the B-score was -6.02 (active).

Regarding `COc1ccc(NC(C(=O)Nc2cccc(C(C)=O)c2)c2ccccc2)cc1` (centres undefined), the B-score entry was “inactive”.

For `CC(C)N(Cc1ccccc1)C(=O)COC(=O)c1cnccn1`, the B-score result was “inactive”.

With `CCn1ccnc1CN(C)Cc1nc(-c2ccc3c(c2)OCO3)no1`, the B-score entry was “inactive”.

Regarding `CN(c1ccc(OCC(=O)OCC(=O)Nc2cccc([N+](=O)[O-])c2)cc1)S(=O)(=O)c1ccc(F)cc1`, the B-score entry was “inactive”.

As for `O=C(c1c(F)cccc1Cl)N1CCN(c2ccccn2)CC1`, the B-score result was “inactive”.

In the case of `Cc1ccc(C(=O)NC(=S)NCc2cccnc2)cc1`, the B-score entry is “inactive”.

With `CCOC(=O)c1cc(NC(=O)c2ccc(Cl)cc2)c(=O)oc1-c1ccccc1`, the B-score entry was “inactive”.

For `Nn1c(SCC(=O)NC2CCCC2)nnc1-c1ccccc1F`, the B-score was -15.8 (active).

In the case of `Cc1ccc(Cl)cc1N1CCN(C(=O)c2cccc3c(=O)c(C)c(-c4ccccc4)oc23)CC1`, the B-score entry was “inactive”.

As for `CCc1ccc(-c2cc(C)no2)cc1S(=O)(=O)NCCc1ccc(S(N)(=O)=O)cc1`, the B-score is -4.67 (active).

`COc1cc(C(=O)Nc2oc(-c3ccccc3)c(-c3ccccc3)c2C#N)cc(OC)c1OC`: the B-score result was “inactive”.

For `CC(=O)Oc1ccc(OC(C)=O)c2c1C1C=CC2CC1`, the B-score entry is “inactive”.

Regarding `CCOC(=O)c1c(CC(C)C)csc1/N=C/C1=C(O)CCCC1=O`, the B-score result was “inactive”.

Turning to `Cc1ccccc1OCCC(=O)OCC(=O)NCCc1ccc(S(N)(=O)=O)cc1`, the B-score entry is “inactive”.

`COc1ccc(NC(=S)Nc2ccc(S(N)(=O)=O)cc2)c(C)c1`: the B-score is -4.58 (active).

With `O=C(c1ccc(Cl)c(S(=O)(=O)N2CCCCCC2)c1)N1CCN(c2ccc(O)cc2)CC1`, the B-score is -41.2 (active).

Turning to `Cc1cc(=O)[nH]c(SCC(=O)Nc2ccc(Br)cc2)n1`, the B-score entry is “inactive”.

In the case of `Cc1ccccc1NC(=O)c1nn(-c2ccc(F)c(F)c2)ccc1=O`, the B-score entry was “inactive”.

Turning to `COc1cccc(NC(=O)CN(C)C(=O)c2cc(C3CC3)nn2-c2ccccc2)c1`, the B-score entry is “inactive”.

Regarding `COc1cccc2c1OCC(CN1CCN(C3CCCCC3)C(CCO)C1)=C2` (centres undefined), the B-score result was “inactive”.

With `CN(C)S(=O)(=O)c1ccc(N2CCCC2)c(C(=O)NCc2ccccc2)c1`, the B-score entry was “inactive”.

As for `O=C1c2ccccc2S(=O)(=O)c2cc(N3CCN(c4ccccn4)CC3)ccc21`, the B-score was -5.73 (active).

For the compound `COc1ccc(-c2onc3ccc(C(C)=O)cc23)cc1`, the B-score is -5.14 (active).

In the case of `C#CCOCCOCCOCCNc1nc(N2CCN(C(=O)C(Cc3ccc(O)cc3)n3cc(C(N)CC(C)C)nn3)CC2)nc(N2CCN(C(=O)C(Cc3ccc(O)cc3)n3cc(C(N)C(C)CC)nn3)CC2)n1` (centres undefined), the B-score entry is “inactive”.

As to `Nc1ncnc2c1cnn2C1CC(O)C(CO)O1` (centres undefined), the B-score result was “inactive”.

Consider `N#Cc1c(NC(=O)CCCN2C(=O)c3ccccc3C2=O)oc(-c2ccccc2)c1-c1ccccc1`, for which the B-score is -21.8 (active).

Regarding `COc1ccc(S(=O)(=O)N2CCCCCC2)cc1C(=O)N(C)Cc1cccc(OC)c1OC`, the B-score was -5.67 (active).

Turning to `O=C(O)C1CCN(C(=O)c2cc(F)cc3c2OCOC3)CC1`, the B-score entry was “inactive”.

With `CC1=CC(=NNS(=O)(=O)c2ccc([N+](=O)[O-])cc2)CC(C)(C)C1`, the B-score entry was “inactive”.

Turning to `Cc1nc2cccnc2nc1C`, the B-score entry was “inactive”.

Take `O=C(Nc1cccc([N+](=O)[O-])c1)Nn1cnnc1`: the B-score entry was “inactive”.

With `CCc1nnc(NC(=O)CSc2nc(SC)ns2)s1`, the B-score result was “inactive”.

For `Cc1ccc2nc(N3C(=O)C(O)=C(C(=O)c4ccco4)C3c3cccc(O)c3)sc2c1` (centres undefined), the B-score result was “inactive”.

As to `Oc1c(Cl)cc(Cl)c(Cl)c1Cc1c(O)c(Cl)cc(Cl)c1Cl`, the B-score is -5.49 (active).

Consider `O=S(=O)(NC(=S)Nc1ccccc1)c1ccc(F)cc1`, for which the B-score entry is “inactive”.

`C#CCOCCOCCOCCNc1nc(N2CCN(C(=O)[C@H](C(C)C)n3cc(CCO)nn3)CC2)nc(N2CCN(C(=O)[C@H]([C@@H](C)CC)n3cc(CCCN=C(N)N)nn3)CC2)n1`: the B-score entry is “inactive”.

With `CCOc1cc(/C=C2/N=C(c3ccc(C(C)(C)C)cc3)OC2=O)cc(Cl)c1OS(C)(=O)=O`, the B-score entry is “inactive”.

Turning to `COc1ccc(S(=O)(=O)N2CCCC2)c(C)c1C`, the B-score entry was “inactive”.

`COc1ccc(-c2ccnc(SCC(=O)N3CCOCC3)n2)cc1`: the B-score entry is “inactive”.

As to `CCOc1ccccc1-n1c(SCC(=O)NCc2ccco2)nnc1-c1ccncc1`, the B-score result is “inactive”.

`COc1ccccc1N1CCN(CC(=O)Nc2ccnn2C2CCCC2)CC1`: the B-score entry was “inactive”.

As to `Cc1c(C(=O)NNC(=O)c2ccncc2)oc2ccccc12`, the B-score entry was “inactive”.

As to `O=C(CN1CCCSc2ccccc21)N1CCN(S(=O)(=O)c2cccc(F)c2)CC1`, the B-score is -45.3 (active).

Turning to `Cc1cccc(CC(=O)Nc2c3c(nn2-c2cccc(Cl)c2)CS(=O)C3)c1` (centres undefined), the B-score result was “inactive”.

With `CCOC(=O)CNC(=O)CN1C(=O)CCSc2ccccc21`, the B-score result was “inactive”.

As to `C/C(=N\NS(=O)(=O)c1cccc([N+](=O)[O-])c1)c1cc2ccccc2o1`, the B-score entry was “inactive”.

Consider `COc1ccc(COC(=O)NC(C(=O)O)c2ccccc2)cc1` (centres undefined), for which the B-score is -15.7 (active).

In the case of `COc1ccc(N(CCC(=O)NCCc2ccccc2)S(=O)(=O)c2ccc(C)cc2C)cc1`, the B-score result was “inactive”.

For the compound `O=C(CCNC(=O)c1ccc([N+](=O)[O-])cc1)NC1CCCCC1`, the B-score result is “inactive”.

In the case of `O=C(Nc1cccc(Cl)c1)C1CCCN(c2cnccn2)C1` (centres undefined), the B-score entry is “inactive”.

As for `CC(C)(C)Nc1nc(-c2ccccn2)nc2ccccc12`, the B-score entry was “inactive”.

On to `N#CCC(=O)N/N=C/c1ccc(SCC(=O)Nc2ccccc2)o1`, for which the B-score entry was “inactive”.

As for `CCn1c(SCC(=O)Nc2ccccc2F)nc2c(c1=O)SC(C)C2` (centres undefined), the B-score result was “inactive”.

On to `NC(=O)N1CCCC1C(=O)Nc1ccc(Cl)c(Cl)c1` (centres undefined), for which the B-score entry was “inactive”.

`COc1ccc(CCCc2nnc(SCc3nc4ccccc4c(=O)[nH]3)n2C)cc1`: the B-score result is “inactive”.

For the compound `O=C(NCc1ccco1)C1CCCN(S(=O)(=O)c2cnc[nH]2)C1` (centres undefined), the B-score is -16.8 (active).

Take `CCOC(=O)c1cc(NC(=O)SCC(=O)O)c(C)nc1C`: the B-score entry is “inactive”.

On to `O=C(C(Cl)Cl)N1CCN(c2ccccn2)CC1`, for which the B-score entry is “inactive”.

In the case of `Cc1ccc(-c2nn(-c3ccccc3)cc2C(=O)NC2CCC(O)CC2)cc1` (centres undefined), the B-score result is “inactive”.

In the case of `COCCNC(=O)CSc1nc2c(n1-c1ccccc1)CCCC2`, the B-score entry was “inactive”.

Turning to `O=C(COc1ccc(NC(=O)c2ccccc2[N+](=O)[O-])cc1)c1ccc(F)cc1`, the B-score entry was “inactive”.

`CSc1nc2sc3c(c2c(=O)[nH]1)CCc1ccccc1-3`: the B-score entry was “inactive”.

`COc1ccc(C(CCN(Cc2ccc(OC)c(OC)c2)C(=O)CCl)c2ccccc2)cc1` (centres undefined): the B-score result is “inactive”.

Consider `COCC1CCCN(Cc2nc(-c3ccc4c(c3)OCO4)no2)C1` (centres undefined), for which the B-score entry was “inactive”.

Consider `O=C(Nc1ccccc1-c1nnn(CC(=O)N2CCN(c3ccccc3)CC2)n1)c1cccs1`, for which the B-score result is “inactive”.

Take `CC(=O)C[C@H](O)CC(=O)[C@@H]1OC(=O)[C@@H](C)C/C=C\Cc2ccccc21`: the B-score entry is “inactive”.

`Cc1cc(OC(=O)c2ccc(Cl)cc2)cc(=O)n1C`: the B-score result is “inactive”.

Consider `C=CC[C@H](CC(=O)OC(C)(C)C)C(=O)OC[C@H]1CCCN1C(=O)[C@H](CC=C)CC(=O)N(CCO)Cc1ccccc1`, for which the B-score is -5.89 (active).

In the case of `COc1ccc(CN2C(=O)C(C)S/C2=N/N=C/c2ccco2)cc1` (centres undefined), the B-score entry was “inactive”.

Take `Cn1c(=O)c([N+](=O)[O-])c(Oc2ccccc2)c2ccccc21`: the B-score is -29 (active).

As for `CCn1cc(CNC(=O)c2cc([N+](=O)[O-])c(C)c([N+](=O)[O-])c2)cn1`, the B-score entry is “inactive”.

Take `C#CCOCCOCCOCCNc1nc(N2CCN(C(=O)Cn3cc(CCO)nn3)CC2)nc(N2CCN(C(=O)[C@H](CCCCN)n3cc(CCCC)nn3)CC2)n1`: the B-score result is “inactive”.

Consider `COc1cc(NC(=S)NCc2ccc(S(N)(=O)=O)cc2)cc(OC)c1`, for which the B-score result is “inactive”.

With `CCn1c(COc2c(C)cccc2C)nnc1SCc1nc2ccccc2c(=O)[nH]1`, the B-score is -4.66 (active).

With `O=c1[nH]c(=S)[nH]c(O)c1/C=C1\C=Nc2ccccc21`, the B-score result was “inactive”.

Consider `Cc1cc2c(cc1C)N(C(=O)CN1C(=O)c3ccccc3C1=O)C(C)(C)c1ssc(=S)c1-2`, for which the B-score was -9.51 (active).

In the case of `Nc1ccc2[nH]c(=S)sc2c1`, the B-score entry was “inactive”.

Turning to `COc1cc(NC(=O)c2ccccc2)c(OC)cc1NC(=O)Cc1ccccc1`, the B-score entry was “inactive”.

On to `Cc1ccccc1CSc1nnc(Cn2c(=O)sc3ccccc32)n1C`, for which the B-score result is “inactive”.

In the case of `COC(=O)Cc1c(-c2[nH]c3ccccc3c2CC(=O)OC)[nH]c2ccccc12`, the B-score result is “inactive”.

Regarding `CC(C)[C@H](NC(=O)OCc1ccccc1)C(=O)OCc1ccccc1`, the B-score entry was “inactive”.

As to `O=C(NCCN1CCCC(O)C1)c1cc(COc2c(F)cccc2F)on1` (centres undefined), the B-score entry is “inactive”.

`CC(C)NC(=O)NC(=O)CSc1nnc(-c2ccccc2F)n1N`: the B-score result is “inactive”.

`COc1ccc(Nc2nc(-c3cccnc3)nc3ccccc23)cn1`: the B-score is -6.47 (active).

For `Cc1cc(S(=O)(=O)NCC(C)C)ccc1OCC(=O)NC1CC1`, the B-score result was “inactive”.

For `CCC(C)n1[nH]c(=O)c2c(C)cc(C)nc21` (centres undefined), the B-score was -6.98 (active).

`CCN(CC)S(=O)(=O)c1ccc(NC(=O)c2cnc(C)cn2)cc1`: the B-score entry was “inactive”.

Consider `Cc1c(C(=O)NC(=S)NCc2cccnc2)oc2ccccc12`, for which the B-score was -24.9 (active).

As for `CN(CCC(=O)Nc1cc(S(=O)(=O)N(C)C)ccc1Cl)CC(=O)Nc1ccc(F)cc1`, the B-score entry is “inactive”.

As for `Cc1cccc(NC(=S)Nc2ccc(Cl)c(Cl)c2)c1`, the B-score entry was “inactive”.

Regarding `CCC(C)n1[nH]c(=O)cc1N` (centres undefined), the B-score entry was “inactive”.
